# Measured values: PubChem BioAssay (Tox21)
# Records with an inconclusive call do not appear. A number with no mark means an inactive call. Calls of active or inactive are those of the source. Calls follow the shape of the full dose curve.
# Experiment: qHTS assay to identify small molecule agonists of the AP-1 signaling pathway (AID 1159526)
# Details: ME-180 (cervical carcinoma) AP-1-bla reporter, beta-lactamase FRET ratio, 5 h; series mostly up to 76.8 µM; activation: at the top concentration
# % is scaled to controls: 0 for no effect and ±100 for the full control effect.
Compound,activation,outcome
CN(C)c1ccc(C(=O)c2ccc(N(C)C)cc2)cc1,6.5%,–
CCN(N=O)C(N)=O,–,inactive
Cc1c(COC(=O)[C@@H]2[C@H](/C=C(\Cl)C(F)(F)F)C2(C)C)cccc1-c1ccccc1,–,inactive
CC(C)c1ccc(CO)cc1,–,inactive
O=[N+]([O-])c1c(Cl)c(Cl)c(Cl)c(Cl)c1Cl,–,inactive
CC(C)C(=O)OCC(C)(C)C(OC(=O)C(C)C)C(C)C (stereo unspecified),–,inactive
CCOc1cc(C=O)ccc1O,–,inactive
COc1ccc(C(CN(C)C)C2(O)CCCCC2)cc1 (stereo unspecified),–,inactive
COC(=O)c1sccc1S(=O)(=O)NC(=O)Nc1nc(C)nc(OC)n1,–,inactive
CCOc1cc(Oc2ccc(C(F)(F)F)cc2Cl)ccc1[N+](=O)[O-],–,inactive
NCc1cccnc1,–,inactive
NC(=S)Nc1ccccc1,-3.12%,–
O=P(Oc1ccccc1)(Oc1ccccc1)Oc1ccccc1,–,inactive
Nc1c(Cl)cc([N+](=O)[O-])cc1Cl,-2.1%,–
CC(C)Oc1cc(-n2nc(C(C)(C)C)oc2=O)c(Cl)cc1Cl,9.21%,–
CCCCCCOC(=O)c1ccccc1C(=O)OCCCCCC,–,inactive

Compound,activation,outcome
O=Cc1ccco1,–,inactive
N[C@@H](Cc1ccc(N(CCCl)CCCl)cc1)C(=O)O,–,inactive
Nc1ccc(Cl)cc1N,–,inactive
ClC1C(Cl)C(Cl)C(Cl)C(Cl)C1Cl (stereo unspecified),–,inactive
C=C(C)C(=O)OCC1CO1 (stereo unspecified),–,inactive
O=C(CCl)c1ccccc1,1.76%,–
C=C(C)[C@H]1Cc2c(ccc3c2O[C@@H]2COc4cc(OC)c(OC)cc4[C@@H]2C3=O)O1,–,inactive
CCC(=O)O[C@H]1CC[C@H]2[C@@H]3CCC4=CC(=O)CC[C@]4(C)[C@H]3CC[C@]12C,24.3% [at 35.3 µM],–
CCCCCCCCOC(=O)c1ccccc1C(=O)OCCCCCCCC,–,inactive
CCCCC(CC)COC(=O)c1ccc(C(=O)OCC(CC)CCCC)c(C(=O)OCC(CC)CCCC)c1 (stereo unspecified),–,inactive
Nc1ccncc1,–,inactive
c1nc[nH]n1,–,inactive
Nn1cnnc1,–,inactive
Cc1ccccc1[N+](=O)[O-],–,inactive
O=S(=O)(Oc1ccc(Cl)cc1)c1ccc(Cl)cc1,–,inactive
